# Reference: the supplement of paper PMC8728848
# Shown is part of a subset that was picked to be rich in the strongest signals.
# B1: PX9961A-pdi-456-24-456 (Parabacteroides distasonis) (protein)
# chain: KTSSTQLPTIDAISSVADLTNAVNGVYEQQATEVGSYGAEFTLLADLRSGDFQSISTVNHAGPMYRYQTGKNDEMVYSFYKLFYNSLARLNNVLAAAENLEGADVDILKGELYAMRALYHFDLARVFAKLPSTTDMNDLGIVLSTEVYPTDYIGTRATLQQTYDQILKDIETALPLLSKDKQTGHINYWGALAIRARAYLYLEKNKEALADCKEIIASSPYKLYTRDEYIGAWDKEGTNEAIFEILVTPNYNAQRNSIGYFTHASGYGECAATESFLEELAKHPGDIRTELFAKETDNGYDGTYPQKYKGRDGQIYVNNPKVVRLSEVYLIAAEAALKAGDTSAAAGYMNTLRKNRIENYTDVASITLDDILLERRLELFTEGHTAWDAWRNGKSVNNKFVGEVKPGDYRTIMAIPIGEITVSRGQLIQNPGY
# Assays:
# Experiment in all cases: glycan array binding signal (z-score within array); higher = stronger binding
# Conditions in all cases: glycan notation: IUPAC condensed, linker removed
# [1] = biological target: Gal(b1-4)GlcNAc(b1-3)Gal(b1-4)GlcNAc(b1-3)Gal(b1-4)GlcNAc(b1-3)Gal(b1-4)GlcNAc(b1-2)Man(a1-3)[Gal(b1-4)GlcNAc(b1-3)Gal(b1-4)GlcNAc(b1-3)Gal(b1-4)GlcNAc(b1-3)Gal(b1-4)GlcNAc(b1-2)Man(a1-6)]Man(b1-4)GlcNAc(b1-4)[Fuc(a1-6)]GlcNAc
# Outline: (§1)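 Glycan array binding is given as a within-array Z-score, which can be read as non-binding when negative. The arrays, 3228 of them, came from the Consortium for Functional Glycomics database and were retained only where the protein sequence was available. Z-scores were averaged across arrays of the same protein sequence at different concentrations or buffers and across linkers.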
# [2] = biological target: Gal(b1-4)GlcNAc(b1-3)Gal(b1-4)GlcNAc(b1-3)Gal(b1-4)GlcNAc(b1-3)Gal(b1-4)GlcNAc(b1-3)Gal(b1-4)GlcNAc(b1-2)Man(a1-3)[Gal(b1-4)GlcNAc(b1-3)Gal(b1-4)GlcNAc(b1-3)Gal(b1-4)GlcNAc(b1-3)Gal(b1-4)GlcNAc(b1-3)Gal(b1-4)GlcNAc(b1-2)Man(a1-6)]Man(b1-4)GlcNAc(b1-4)GlcNAc
# Outline: as §1
# [3] = biological target: Gal(b1-4)GlcNAc(b1-3)Gal(b1-4)GlcNAc(b1-3)Gal(b1-4)GlcNAc(b1-3)Gal(b1-4)GlcNAc(b1-3)Gal(b1-4)GlcNAc(b1-3)Gal(b1-4)GlcNAc(b1-2)Man(a1-3)[Gal(b1-4)GlcNAc(b1-3)Gal(b1-4)GlcNAc(b1-3)Gal(b1-4)GlcNAc(b1-3)Gal(b1-4)GlcNAc(b1-3)Gal(b1-4)GlcNAc(b1-3)Gal(b1-4)GlcNAc(b1-2)Man(a1-6)]Man(b1-4)GlcNAc(b1-4)GlcNAc
# Outline: as §1
# [4] = biological target: Gal(b1-4)GlcNAc(b1-3)Gal(b1-4)GlcNAc(b1-3)GalNAc
# Outline: as §1
# Gal3S(b1-4)Glc = biological target: Gal3S(b1-4)Glc
# Outline: as §1
# GalNAc(a1-3)Gal = biological target: GalNAc(a1-3)Gal
# Outline: as §1
# [5] = biological target: GalNAc(b1-3)Gal(a1-4)Gal(b1-4)GlcNAc(b1-3)Gal(b1-4)Glc
# Outline: as §1
# Glc(b1-6)Glc = biological target: Glc(b1-6)Glc
# Outline: as §1
# [6] = biological target: GlcNAc(b1-2)Man(a1-3)[GlcNAc(b1-4)][GlcNAc(b1-2)Man(a1-6)]Man(b1-4)GlcNAc(b1-4)GlcNAc
# Outline: as §1
# [7] = biological target: GlcNAc(b1-3)Gal(b1-4)GlcNAc(b1-2)[GlcNAc(b1-3)Gal(b1-4)GlcNAc(b1-6)]Man(a1-6)[GlcNAc(b1-3)Gal(b1-4)GlcNAc(b1-2)Man(a1-3)]Man(b1-4)GlcNAc(b1-4)GlcNAc
# Outline: as §1
# [8] = biological target: GlcNAc(b1-3)Gal(b1-4)GlcNAc(b1-3)Gal(b1-4)GlcNAc(b1-3)Gal(b1-4)GlcNAc(b1-3)Gal(b1-4)GlcNAc(b1-2)Man(a1-3)[GlcNAc(b1-3)Gal(b1-4)GlcNAc(b1-3)Gal(b1-4)GlcNAc(b1-3)Gal(b1-4)GlcNAc(b1-3)Gal(b1-4)GlcNAc(b1-2)Man(a1-6)]Man(b1-4)GlcNAc(b1-4)[Fuc(a1-6)]GlcNAc
# Outline: as §1
# [9] = biological target: GlcNAc(b1-3)Gal(b1-4)GlcNAc(b1-3)GalNAc
# Outline: as §1
# [10] = biological target: GlcNAc(b1-3)Gal(b1-4)GlcNAc(b1-3)[GlcNAc(b1-3)Gal(b1-4)GlcNAc(b1-3)]GalNAc
# Outline: as §1
# [11] = biological target: Neu5Ac(a2-3)Gal(b1-3)GlcNAc(b1-2)Man(a1-3)[Neu5Ac(a2-3)Gal(b1-3)GlcNAc(b1-2)Man(a1-6)]Man(b1-4)GlcNAc(b1-4)GlcNAc
# Outline: as §1
# [12] = biological target: Neu5Ac(a2-3)Gal(b1-3)GlcNAc(b1-4)Gal(b1-4)Glc
# Outline: as §1
# [13] = biological target: Neu5Ac(a2-3)Gal(b1-3)GlcNAc(b1-6)GalNAc
# Outline: as §1
# [14] = biological target: Neu5Ac(a2-3)Gal(b1-3)GlcNAc6S
# Outline: as §1
# [15] = biological target: Neu5Ac(a2-3)Gal(b1-4)[Fuc(a1-3)]GlcNAc(b1-2)Man
# Outline: as §1
# [16] = biological target: Neu5Ac(a2-3)Gal(b1-4)[Fuc(a1-3)]GlcNAc(b1-6)[Neu5Ac(a2-3)Gal(b1-3)]GalNAc
# Outline: as §1
# Neu5Ac(a2-6)Gal = biological target: Neu5Ac(a2-6)Gal
# Outline: as §1
# [17] = biological target: Neu5Ac(a2-6)Gal(b1-4)GlcNAc(b1-2)Man(a1-3)Man(b1-4)GlcNAc(b1-4)GlcNAc
# Outline: as §1
# [18] = biological target: Neu5Ac(a2-6)Gal(b1-4)GlcNAc(b1-2)[Neu5Ac(a2-6)Gal(b1-4)GlcNAc(b1-4)]Man(a1-3)[GlcNAc(b1-4)][Neu5Ac(a2-6)Gal(b1-4)GlcNAc(b1-4)Man(a1-6)]Man(b1-4)GlcNAc(b1-4)GlcNAc
# Outline: as §1
# [19] = biological target: Neu5Ac(a2-6)Gal(b1-4)GlcNAc(b1-6)[Gal(b1-3)]GalNAc
# Outline: as §1
binder,measurement,setting,value
B1,glycan array binding signal (z-score),[1],6.49
same,glycan array binding signal (z-score),[2],2.59
same,glycan array binding signal (z-score),[3],7.59
same,glycan array binding signal (z-score),[4],0.087
same,glycan array binding signal (z-score),Gal3S(b1-4)Glc,-0.121
same,glycan array binding signal (z-score),GalNAc(a1-3)Gal,3.31
same,glycan array binding signal (z-score),[5],0.012
same,glycan array binding signal (z-score),Glc(b1-6)Glc,-0.218
same,glycan array binding signal (z-score),[6],-0.42
same,glycan array binding signal (z-score),[7],0.033
same,glycan array binding signal (z-score),[8],2.18
same,glycan array binding signal (z-score),[9],0.389
same,glycan array binding signal (z-score),[10],-0.009
same,glycan array binding signal (z-score),[11],-0.512
same,glycan array binding signal (z-score),[12],-0.437
same,glycan array binding signal (z-score),[13],0.343
same,glycan array binding signal (z-score),[14],0.048
same,glycan array binding signal (z-score),[15],-0.398
same,glycan array binding signal (z-score),[16],0.273
same,glycan array binding signal (z-score),Neu5Ac(a2-6)Gal,-0.046
same,glycan array binding signal (z-score),[17],-0.293
same,glycan array binding signal (z-score),[18],-0.061
same,glycan array binding signal (z-score),[19],-0.445
